Screening results: PubChem, National Center for Advancing Translational Sciences (NCATS)
Sm TGR inh = S. mansoni TGR enzyme inhibition | Q962Y6 | purified TGR, DTNB reduction, TNB absorbance 405 nm | Potency, µM (titrated, usually from 114 µM), without a hit: top-dose activity change, negative = inhibition, hits mostly inhibitors | actives 3% (n = 360,000) | AID 485364; note: nearly all actives have a fitted effect of over 60% in size
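First, TGR (20 nM dispensed) and NADPH were mixed with compound. Second, a 15 min room-temperature incubation followed. Third, further NADPH and then DTNB were added to start the reaction. Finally, TNB absorbance was monitored kinetically.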
Tb PYK inh = T. brucei pyruvate kinase inhibition; Q57TT1; TbPYK enzyme, Kinase-Glo Plus ATP luminescence, 45 min; Potency, µM (series often up to 76.8 µM), for the others: top-dose activity, negative = inhibition, usual class: inhibitors; actives 0.12% (n = 410,000); note: nearly all actives have a fitted effect of over 50% in size
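Luminescence from Kinase-Glo Plus, added after a 45-minute room-temperature reaction, served as the end-point read-out. The enzyme and substrate were preincubated with compound before ADP (130 uM final) initiated turnover. Concentration-effect curves came from normalized qHTS data.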
LmPK inh = blocks Leishmania mexicana pyruvate kinase activity; Q27686; purified LmPK, Kinase-Glo ATP luminescence, 1 h; Potency, µM (series often up to 57.5 µM), without a hit: top-dose activity change, negative = inhibition, actives largely listed as inhibitors; actives 0.37% (n = 290,000); AID 1721
Target sequence (Q27686 whole entry, looked up): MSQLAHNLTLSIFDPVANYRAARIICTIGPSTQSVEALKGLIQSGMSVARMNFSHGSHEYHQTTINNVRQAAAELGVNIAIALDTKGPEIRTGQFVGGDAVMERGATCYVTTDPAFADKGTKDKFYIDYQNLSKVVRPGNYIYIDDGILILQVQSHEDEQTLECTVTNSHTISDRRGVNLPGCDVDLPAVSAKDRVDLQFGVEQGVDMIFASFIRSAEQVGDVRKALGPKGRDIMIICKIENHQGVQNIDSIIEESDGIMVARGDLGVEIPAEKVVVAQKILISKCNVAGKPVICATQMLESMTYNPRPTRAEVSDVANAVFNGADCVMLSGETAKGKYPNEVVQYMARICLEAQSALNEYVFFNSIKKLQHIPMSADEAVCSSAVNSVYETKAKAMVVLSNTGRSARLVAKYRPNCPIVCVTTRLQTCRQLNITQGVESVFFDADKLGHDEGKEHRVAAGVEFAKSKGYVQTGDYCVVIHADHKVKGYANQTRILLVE
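0.1 nM LmPK, 0.5 mM PEP, 0.1 mM ADP; 50 mM imidazole pH 7.2, 7 mM MgCl2, 50 mM KCl; 1 h RT. Kinase-Glo luminescence readout, normalized to no-enzyme (full inhibition) and uninhibited wells.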
RE007 growth inh = less growth of the S. pombe RE007 Vpr strain; S. pombe RE007 Vpr strain, BacTiter-Glo ATP luminescence, 24 h; Potency, µM (doses to about 92.2 µM), inactives show top-dose activity change, negative = less growth, most hits filed as inhibitors; actives 0.21% (n = 360,000); AID 651644; active = well fitted falling curve with a large enough effect; inconclusive = small, poorly fitted or top-dose-only effect; inactive = no such curve, though single readings can be large or run the other way; note: nearly all actives have a fitted effect of over 50% in size
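Fission yeast strain RE007, carrying one chromosomally integrated HIV-1 vpr copy, was seeded at OD 0.01 in PMG+AL medium with 23 nL pinned compound. After 24 h at 30 °C and 99% humidity, viability was read by BacTiter-Glo luminescence.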
* marks the source's active call; other numbers are inactive results; ? = inconclusive; nt = not tested or not shown; [ ] = dose if it differs, or a comment. The list is not random: actives were taken first. Their share in the collection is about 3%. Unless noted, calls come from the whole dose curve; as a rule, active = well fitted curve in the direction sought with a large enough effect; inconclusive = small, poorly fitted or top-dose-only effect, or another doubt; inactive = no such curve, though single readings can be large; an effect the other way counts as inactive or inconclusive. % is set by controls: 0 for no effect and ±100 for the full control effect; potency is the fitted concentration of half-maximal effect.

SMILES	Sm TGR inh	Tb PYK inh	LmPK inh	RE007 growth inh
CC(C)Oc1ccc(C(=O)CCN2CCOCC2)cc1	nt	-15%	nt	?
COc1cccc(CN2CCN(Cc3ccc(C)o3)CC2CCO)c1 (stereo not given)	35µM*	2%	-9%	10%
Cc1[nH][nH]c(=O)c1C(c1ccc(-c2ccc(F)cc2)o1)c1c(C)[nH][nH]c1=O	32µM*	-16%	2%	-12%
O=C(/C=C/c1ccc(Cl)cc1)c1cccnc1	14µM*	-10%	-4%	28µM*
Nc1cc2c(cc1Br)-c1c(C(=O)O)cccc1C2O (stereo not given)	nt	-2%	nt	-1%
O=C(Nc1ccc(F)cc1)c1ccc(-n2cnc3cccnc32)cc1	-1%	2%	nt	nt
Cc1ccc(S(=O)(=O)Nc2c(Cl)c(Cl)c(O)c3ccccc23)cc1	0.32µM*	nt	6.3µM*	nt
CCc1cccc2c(C(=S)N3CCCC3)c[nH]c12	-5%[57.1 µM]	1%	2%	7%
COC1C(C)=C(C)C(=O)N1Cc1ccc(F)cc1 (stereo not given)	5%	-8%	5%	9%
CCC1CCCCN1CCCNC(=O)c1ccc2c(c1)NC(=O)CN2C (stereo not given)	-28%	-7%	3%	-17%
Cc1[nH]c2ccc(-c3n[nH]c(=S)n3C)cc2c1C	-4%	?	-11%	-7%
CCCN1C(=O)/C(=c2\sc3nc(=O)c(Cc4ccc(C)cc4)nn3c2=O)c2ccccc21	nt	?	1%	-1%
CCC1CCCCN1C(=O)CCc1nnc(Cc2c[nH]c3ccccc23)o1 (stereo not given)	25µM*	-15%	7%	-8%
Cc1ccc2nc(SCC(=O)NCc3ccco3)c(C)cc2c1	40µM*	-3%	2%	5%
CN(C(=O)COC(=O)c1ccc(C(C)(C)C)cc1)C1CCS(=O)(=O)C1 (stereo not given)	0%	-3%	nt	-5%
O=c1[nH]c(=O)n(Cc2ccccc2)c(O)c1C=Nc1ccc(CN2CCOCC2)cc1	35µM*	-1%	2%	-1%
CCCN(CCC)c1cc(C)nc2nc(-c3ccc(C(C)(C)C)cc3)nn12	-4%	-2%	nt	nt
O=C(OCC#CCNc1nnc(-c2cccc3ccccc23)o1)c1cccs1	18µM*	nt	nt	nt
Cc1occc1C(=O)Nc1cccc(C(=O)O)c1	1%	-8%	2%	9%
COC(=O)c1sccc1S(=O)(=O)N(CC(=O)Nc1cccc(C)c1C)c1ccc(C)c(C)c1	3%	3%	nt	nt
CCCc1nc2oc3cc(OC)ccc3c(=O)c2c(=O)n1Cc1ccco1	40µM*	4%	-4%	13%
CCOC(=O)C(=O)C1=C(N2CCOCC2)/C(=C\c2cccc([N+](=O)[O-])c2)CC1	40µM*	2%	2%	-13%
Cc1ccc(CNC(=O)CSc2nc(=O)n(Cc3ccco3)c3c2CCC3)cc1	40µM*	4%	nt	nt
CCN(CC)S(=O)(=O)c1ccc(OC)c(NC(=O)/C=C/c2ccco2)c1	3.2µM*	?	3%	-9%
CCOc1ccc(NC(=O)c2nc3nc(C)cc(C(F)F)n3n2)cc1	-8%	0%	nt	nt
SMILES	Sm TGR inh	Tb PYK inh	LmPK inh	RE007 growth inh
COc1ccc(N(C(C)C(=O)NCc2ccco2)S(C)(=O)=O)cc1 (stereo not given)	25µM*	-19%	4%	13%
COC(=O)c1ccc(CSc2nc3ccccc3c(=O)n2C)o1	45µM*	-8%	1%	3%
O=C(CSc1nc2ccccc2c2nc3ccccc3n12)NCc1ccco1	8.9µM*	6%	5%	0%
O=C(O)c1ccccc1-c1ccc(/C=c2\sc3nc4cc(Br)cnc4n3c2=O)o1	?	?	9%	-29%
COc1ccc(C)cc1C(=O)CCC(=O)Nc1ccccc1N1CCOCC1	22µM*	1%	-13%	-1%
COc1cc(OC)c(NC(=O)c2c(C)nn(-c3ccc(C)cc3)c2-n2cccc2)cc1Cl	-8%	4%	nt	nt
CCCCNc1nc2c(c(=O)n(Cc3ccc(Cl)cc3)c(=O)n2C)n1C	15%	1%	nt	nt
O=S(=O)(c1cccc(C(F)(F)F)c1)N1CCC(Oc2ccc(-n3cnnn3)cc2)CC1	6%	0%	nt	nt
COC(=O)CC1c2ccccc2C=C(/C=C/c2ccc3c(c2)OCO3)N1C(=O)OC (stereo not given)	nt	nt	-13%[11.5 µM]	nt
CCN(CC)CCCN=Cc1c(O)n(CCc2ccc(F)cc2)c(=O)[nH]c1=O	8%	-2%	8%	7%
Cc1[nH][nH]c(=O)c1C(c1ccc(-c2ccc(C(=O)O)cc2)o1)c1c(C)[nH][nH]c1=O	16µM*	?	-17%	-27%
CCCCn1c(=O)n(-c2ccc(Br)cc2F)c(=O)c2c3c(sc21)CN(C(C)=O)CC3	5%	1%	nt	nt
O=C(C1CCN(C2CC(=O)N(c3ccc(F)cc3)C2=O)CC1)N1CCOCC1 (stereo not given)	?	6%	-12%	50µM*
COc1ccc(C(NC(=O)c2ccco2)c2ccc(OC)c(OC)c2)cc1OC	-11%	29%	-1%	14%
O=C(c1ccco1)[C@@H]1[C@@H]2C(=O)N(c3ccc(Br)cc3)C(=O)[C@@H]2C2c3ccccc3C=CN21 (stereo not given in full)	18µM*	-5%	0%	-23%
O=C(CCN1CCc2ccccc2C1)c1ccc2c(c1)OCCO2	0.28µM*	-24%	5%	7.9µM*
O=C(/C=C/c1ccccc1Cl)c1ccc(O)cc1	45µM*	-5%	-11%	-5%
CCCn1c(NCc2ccc3c(c2)OCO3)nc2ccccc21	89µM*	2%	-4%	15%
O=S1(=O)c2ccccc2N=NN1Cc1ccc(Cl)c(Cl)c1	4µM*	nt	2%	nt
CC(=O)n1cc([C@H]2C=C(C(=O)N3CCN(Cc4ccccc4)CC3)O[C@@H](OCc3ccc(CO)cc3)C2)c2ccccc21	18µM*	-4%	5%	-2%
Cc1ccc(NC(=O)CSc2nc3c(sc4ccccc43)c(=O)n2CCCC(=O)NC2CCCC2)cc1C	0%	4%	nt	nt
Cc1ccc(-c2cc(C(=O)N(Cc3ccccc3)Cc3ccco3)no2)cc1F	6%	-8%	nt	nt
O=C1c2ccccc2NC(c2ccc(Br)o2)N1O (stereo not given)	11µM*	2%	nt	nt
Cc1ccc(NC(=O)CN(C)Cc2c(O)ccc3ccccc23)cc1	0.32µM*	41%	3%	?
O=C(/C=C/c1ccccc1Cl)Nc1ccccc1	11%	-9%	14µM*	?
O=[N+]([O-])c1cccc(C2Nc3cccc4cccc(c34)N2)c1	35µM*	-1%	0%	0%
Nc1c(C(=O)N2CCOCC2)sc2nc3c(cc12)CCC3	4%[57.1 µM]	2%	16µM*	14%
